# A selection: hits, their analogues and other compounds. The true share with any hit is near 7.1%.
# S2 tox = Viability Counterscreen for Primary qHTS for Inhibitors of ATXN expression. S2 cells (HEK-293 line with an ATXN2-luciferase reporter) viability, CellTiter-Fluor protease fluorescence, 24 h. Potency, µM (titrated, usually from 56.7 µM), most hits filed as cytotoxic. 400,000 compounds, 0.49% hits; note: potency is the fitted concentration of half-maximal effect; nearly all actives have a fitted effect of over 40% in size
# MCF10A rereplic = A quantitative high throughput screen for small molecules that induce DNA re-replication in MCF 10a normal breast cells. 350,000 compounds, 2.9% hits. AID 624296, 2012. Potency, µM (top dose mostly 46.1 µM), inactives show at the highest dose activity, positive = re-replication, most hits filed as activators. MCF 10A DNA re-replication, Hoechst nuclear intensity, 48 h; note: potency is the fitted concentration of half-maximal effect; % of control where 0% means no effect; nearly all actives have a fitted effect of over 50% in size
# IL1B secr inh = qHTS for Inhibitors of Inflammasome Signaling: IL-1-beta AlphaLISA Primary Screen; THP-1 LPS/ATP IL-1B secretion, AlphaLISA, 16 h; stronger effect = lower value; activity change, % at 57.5 µM; 360,000 compounds, 4.7% hits; in the data active = activity change below about -50%; inconclusive = mostly about -30% to -49%; note: % is set by controls: 0 for no effect and ±100 for the full control effect
#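 THP-1 cells pretreated 1 hr with compounds (up to 57.5 uM final), then stimulated with LPS (250 ng/mL final) plus ATP (1.25 mM final); secreted IL-1B measured by AlphaLISA after 16 hr, decreased signal indicating inhibition.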
# ATXN2 expr inh = Primary qHTS for Inhibitors of ATXN expression; HEK-293 ATXN2-luciferase reporter, luminescence, 24 h; Potency, µM (series often up to 57 µM), without a hit: at the highest dose activity change, negative = inhibition, hits mostly inhibitors; 360,000 compounds, 0.72% hits; AID 1745845, 2022; note: potency is the fitted concentration of half-maximal effect; % is set by controls: 0 for no effect and ±100 for the full control effect; nearly all actives have a fitted effect of over 55% in size
#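 ATXN2-luciferase reporter cells (luciferase flanked by upstream and downstream ATXN2 gene portions) were treated 24 h at 37 °C with compounds at up to 57 uM. SteadyGlo luminescence gave expression; GF-AFC fluorescence gave viability.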
# SW480 rereplic = A quantitative high throughput screen for small molecules that induce DNA re-replication in SW480 colon adenocarcinoma cells | SW480 DNA re-replication, Hoechst DNA content imaging, 48 h | Potency, µM (titrated, usually from 46.1 µM), for the others: at the top dose re-replication activation, hits mostly activators | 340,000 compounds, 1.8% hits | AID 624297, 2012; note: potency is the fitted concentration of half-maximal effect; % of control where 0% means no effect; nearly all actives have a fitted effect of over 55% in size
#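 Hoechst fluorescence of nuclei (405 nm excitation, 500-530 nm emission) measured by plate-scanning imager after 48 hr compound exposure at 37 C; re-replication scored as increased number of nuclei with elevated intensity.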
# PINK1 expr mod = A Quantitative High throughput Screen to Identify Chemical Modulators of PINK1 Expression. PINK1 immunofluorescence, high-content cytometry, 24 h. Potency, µM (titrated, usually from 76.6 µM), without a hit: top-dose activation (PINK1 increase), most hits filed as activators. 410,000 compounds, 0.2% hits; active = well fitted activation curve with a large enough effect; inconclusive = small, poorly fitted or top-dose-only effect; cell line not stated here; note: potency is the fitted concentration of half-maximal effect; % of control where 0% means no effect; nearly all actives have a fitted effect of over 65% in size
#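 PINK1 protein, normally rapidly degraded, was detected by immunofluorescence after 24 hour compound treatment of a stable cell line. Titration data (5 concentrations) came from laser-scanning cytometry, with CCCP-treated wells as controls.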
# Starred values were filed as active, the others as inactive; i = inactive; u = inconclusive; x = not tested or not shown; [ ] = remark or other dose. Unless noted, calls come from the whole dose curve; as a rule, active = well fitted curve in the direction sought with a large enough effect; inconclusive = small, poorly fitted or top-dose-only effect, or another doubt; inactive = no such curve, though single readings can be large; an effect the other way counts as inactive or inconclusive.
SMILES,S2 tox,MCF10A rereplic,IL1B secr inh,ATXN2 expr inh,SW480 rereplic,PINK1 expr mod
Cc1ccc(F)cc1NC(=O)CSc1nc(-c2cccs2)cc(C(F)(F)F)n1,i,x,x,-6%,x,17%
Cc1ccc(C)c(OCCn2cc(C(=O)c3cccs3)c3ccccc32)c1,i,x,x,3%,x,1%
O=C(c1ccco1)N1CCN(C(c2coc3ccc(Cl)cc3c2=O)c2nnnn2C2CCCC2)CC1 (centres undefined),i,1%,-14,5%,-2%,2%
CC(C(=O)Nc1nc(-c2ccc(F)cc2)cs1)N1C(=O)C2CC=CCC2C1=O (centres undefined),i,-2%,-81*,0%,1%,1%
COc1cc(/C=N/NC(=O)C(=O)/C=C2\NC(C)(C)Cc3ccccc32)ccc1O,u,u,-53*,-11%,u,8%
c1ccc(CN2CCN(c3ncnc4c3[nH]c3ccccc34)CC2)cc1,u,21µM*,-95*,u,1%,8%
CCS(=O)(=O)c1ccc(O)c(NC(=O)Nc2ccc(C(C)(C)C)cc2)c1,u,8%,-88*,-25%,-17%,5%
CCc1nc2cc(C(=O)N(C)C3CCOC3)cc(NC(=O)c3ccccc3OC)c2n1C (centres undefined),i,x,x,x,x,0%
CC(=O)OCC(=O)[C@@]1(O)[C@H](C)C[C@H]2[C@@H]3C=C(C)C4=Cc5c(cnn5-c5ccccc5)C[C@]4(C)[C@@H]3[C@@H](O)C[C@@]21C,x,x,x,27µM*,x,x
COc1ccc(NC(=O)Cc2ccc(Cl)cc2)cc1NC(=O)c1ccco1,i,11%,-56*,-12%,8%,4%[38.3 µM]
CCN1/C(=C/c2ccc3cc(C)ccc3[n+]2CC)Sc2ccccc21,x,14%,-100*,x,-8%,8%
O=C1NC[C@@H](CCCCN2C[C@H](Cc3ccccc3)N(CCC3CCCCC3)C(=O)C2=O)N(CCc2ccc(O)cc2)C1=O,i,x,-59*,-6%,x,1%
COc1cccc(C(=O)Nc2nc(-c3nnn(-c4ccccc4C(F)(F)F)c3C)ns2)c1,i,x,x,-25%,x,1%
O=C(Nc1ccc(Cl)cc1)C1CCN(c2nc3ccccc3n3cccc23)CC1,x,x,x,x,x,-1%
Cc1ccc(Cl)cc1NC(=O)CCCN1C(=O)CCn2nc(-c3cn(C)c4ccccc34)cc21,i,x,x,-20%,x,1%
COc1ccc(CC(N)c2csc(Nc3cnccn3)n2)cc1 (centres undefined),i,x,-4,u,x,6%
Cc1cccc(N=Nc2cnc(N)s2)c1,i,-3%,-65*,55%,2%,0%
O=C1C(Br)=C(c2ccccc2)C(c2ccccc2)=C1c1ccccc1,x,3.7µM*,-13,u,2.9µM*,0%
O=C(Nc1cccc(NC(=O)c2cccnc2)c1)c1ccccc1,i,-1%,3,-7%,-5%,-1%
CN(CC(=O)NCc1ccc(F)cc1)CC(=O)Nc1ccc(Cl)c(C(F)(F)F)c1,u,u,-69*,u,4%,0%
Cn1c(C(=O)Nc2cccc(Cl)c2)cc2c(=O)n(C)c3ccccc3c21,i,x,x,7%,x,1%
COc1ccc(S(=O)(=O)NCCS(=O)(=O)N2CCN(c3ccccc3)CC2)cc1C,i,x,x,-14%,x,1%
COc1cccc(NC(=O)C(=O)NCC(c2cccnc2)N2CCN(c3ccccc3)CC2)c1 (centres undefined),x,x,x,x,x,-2%
S=C(Nc1ccccc1)NC1CCN(Cc2ccccc2)CC1,i,2%,-27,-7%,-5%,1%
COc1ccc2c(c1)CC/C(=C\Nc1ccc3c(c1)OCO3)C2=O,i,2%,-87*,45%,-2%,-1%[38.3 µM]
SMILES,S2 tox,MCF10A rereplic,IL1B secr inh,ATXN2 expr inh,SW480 rereplic,PINK1 expr mod
CCNc1nc(Oc2ccc(C#N)cc2)cc(C(F)(F)F)n1,i,-14%,-57*,-10%[11.3 µM],9%,1%
CC1CCN(C2=C(NS(=O)(=O)c3ccccc3)C(=O)c3ccccc3C2=O)CC1,u,u,-74*,-7%,-12%,3%
O=C(CCNS(=O)(=O)c1ccc2c(c1)CCCC(=O)N2)Nc1cccc(Cl)c1,i,x,x,-14%,x,-1%
COc1ccc(CCNC(=O)c2cc(-c3ccc(C)c(C)c3)nc3ccccc23)cc1OC,u,x,x,-5%,x,4%
Cc1oc(-c2ccc(Cl)cc2)nc1CN1CCC(C(=O)NCc2cccnc2)CC1,i,u,-58*,-18%,2%,-2%
O=C(CSc1ccc(Cl)cc1)N1CCN(c2ccc([N+](=O)[O-])cc2Cl)CC1,i,u,-62*,u,-5%,-1%
CCOC(=O)c1cccc(NC(=O)CCC(=O)N2CC(C)Oc3ccc(C)cc32)c1 (centres undefined),i,x,x,-13%,x,2%
COc1cc(/C=C/C(=O)c2ccc(O)cc2)ccc1OCC#N,u,u,u,u,x,-1%
COc1cc(/C=C2/SC(=S)N(CCC(=O)Nc3cccnc3)C2=O)cc(OC)c1OC,u,x,-20,x,x,9%
CCc1c(CN2CCN(c3ccccc3F)CC2)csc1C,x,x,x,x,x,7%
Cc1cnc(-n2ncc(C(=O)NCCc3cccnc3)c2C)nc1-c1cccs1,i,x,x,x,x,1%
CCNc1nc(NCC)n2c(SC(C(=O)Nc3cc(Cl)cc(Cl)c3)c3ccccc3)nnc2n1 (centres undefined),x,u,38,25µM*,-10%,1%
CC(=O)Nc1ccc(NC(=O)C(C)OC(=O)c2ccccc2NS(=O)(=O)c2cccs2)cc1 (centres undefined),i,11%,16,-12%,-17%,0%
Fc1ccc(CNc2ncnc3nc[nH]c23)cc1,x,x,x,x,x,0%
Cc1ccc2c(CNCCc3ccc(Cl)cc3)c(C(=O)O)n(Cc3ccc(F)cc3)c2c1,u,x,x,9%,x,u
CCOc1ccc(CNC(=O)c2ccc(NC(=O)N3CCSc4ncccc43)cc2)cc1OC,x,x,x,x,x,-1%

# Compound activity (PubChem BioAssay)
